# Data taken from PubChem BioAssay (NCI).
# This is part of a sample that, as a whole, favours compounds with a hit. Of some 83,000 tested, about 20% had one in any assay.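 In brief: 96-well plates, 48 h treatment, single concentration, percent growth endpoint.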 The source made the active and inactive calls.
# Tested on: PC-3 prostate
# Test: NCI-60 one-dose screen, 48 h (100 = growth as untreated, 0 = no growth, -100 = all killed)
# Conditions: 10 µM
# Description: Growth inhibition of the PC-3 human tumor cell line is measured as a screen for anti-cancer activity. Cells are grown in 96 well plates and exposed to the test compound for 48 hours. Compounds are tested at a single concentration, which is 10^-5 M for most compounds. The reported endpoint is percent growth (GI% or GIPRCNT), where numbers from 0 - 100% represent growth inhibition, and numbers from -100% - 0 represent cell death. For example, a value of 40 represents 60% growth inhibition. A value of 0 means no net growth occurred over the course of the experiment. A value of -40 indicates 40% of cells at the beginning of the experiment died by the end of the experiment. A value of -100 means all cells are dead at the end of the experiment.
# NCI-60 Human Tumor Cell Lines Screen was performed using the standard one-dose NCI protocol, which is described in more detail at https://dtp.cancer.gov/discovery_development/nci-60/default.htm.
# Compounds with GIPRCNT values below 10 were considered active. Activity score was based on GIPRCNT using the following formula: […]
# Score is 0 for GIPRCNT values of 100 or above, 50 for GIPRCNT values of 0, and 100 for GIPRCNT values of -100.
row,SMILES,growth
1,CC12O[C@H](C[C@@H](OC(=O)c3ccccc3)[C@H]1O)n1c3ccccc3c3c4c(c5c6ccccc6n2c5c31)C(=O)NC4=O,42.5% (inactive)
2,COC(=O)c1ccc(=O)oc1,91.5% (inactive)
3,CCN(CC)CCOc1nc2ccc(OC)cc2c2c1-c1ccc(OC)cc1C2=O,-0.151% (active)
4,COc1ccc(NC(=O)CSc2nc3ccccc3c(=O)n2CCc2ccccc2)cc1,106% (inactive)
5,COc1ccc(-c2nc3ccccn3c2-c2nnc(-c3cc(OC)c(OC)c(OC)c3)o2)cc1,98.2% (inactive)
6,O=C1OCC2=C1C(c1cccc(Cl)c1)c1cc3c(cc1N2CCO)CCC3 (stereo not given),20.4% (inactive)
7,COc1cc(NC(=O)CSc2nc3ccccc3c(=O)n2CCc2ccccc2)cc(OC)c1OC,41.8% (inactive)
8,COc1cccc(C(=O)Nc2ccc(CN3CCc4nc5cc(OC)c(OC)cc5cc43)cc2)c1,21.7% (inactive)
9,O=C(Nc1cccc(-n2cc(-c3ccncc3)c(-c3ccc(O)c(Cl)c3)n2)c1)Nc1cccc(C(F)(F)F)c1,-15.7% (active)
10,CCN(CCCCCCCCCCN1CC(=O)N(CCCCCCCCCCN(CC)Cc2ccccc2OC)CC1=O)Cc1ccccc1OC,-40.9% (active)
11,Oc1[nH]c2cc(Cl)ccc2c1/C=c1/ccc2c(c1)N=C(c1cc(F)cc(F)c1)N=2,13% (inactive)
12,O=C1OCC2=C1C(c1cccc(Br)c1)c1cc3c(cc1N2CCO)CCC3 (stereo not given),22.4% (inactive)
13,CCN(CC)CCCC(C)Nc1ccc2ccc(Cl)cc2n1 (stereo not given),90.5% (inactive)
14,O=C(Nc1cccc(-n2cc(-c3ccncc3)c(-c3cc(O)cc(Cl)c3)n2)c1)c1cc(C(F)(F)F)cc(C(F)(F)F)c1,21.7% (inactive)
15,COc1ccc2c(c1)[n+]([O-])c(C#N)c(NC(=O)c1ccco1)[n+]2[O-],179% (inactive)
16,O=C(Nc1ccncc1)C(=O)c1cn(S(=O)(=O)c2cccc(Cl)c2)c2ccccc12,72.4% (inactive)
17,O=C(Nc1ccccc1)Nc1cccc(-n2cc(-c3ccncc3)c(-c3ccc(O)c(Cl)c3)n2)c1,31.3% (inactive)
18,COc1ccc(-c2nnc(-c3c(-c4ccccc4)nc4ncccn34)o2)cc1OC,97.9% (inactive)
19,COc1cc2c(cc1OC)N(CCO)C1=C(C(=O)OC1)C2c1ccc(Cl)c(Cl)c1 (stereo not given),99.2% (inactive)
20,Cc1cc(C)c(NC(=O)c2sc3nc4c(cc3c2N)C(=O)CCC4)c(C)c1,23.5% (inactive)

row,SMILES,growth
1,O=[N+]([O-])c1cccc(-c2ncc(-c3ccc(Cl)cc3Cl)[nH]2)c1,-82.6% (active)
2,COc1cc(-c2nn3c(/C=C4/C(=O)Nc5ccccc54)c(-c4ccc(C)cc4)nc3s2)cc(OC)c1OC,85.5% (inactive)
3,c1ccc(C(NC2CC3CCC2C3)c2ccccc2)cc1 (stereo not given),97.2% (inactive)
4,CCN(CC)CCN1CC(=O)Nc2cc(Cl)ccc21,90.8% (inactive)
5,CCc1ccc2c(c1)N(CCO)C1=C(C(=O)OC1)C2c1ccccc1 (stereo not given),93.5% (inactive)
6,CC(=O)c1cc(Br)ccc1O,93.5% (inactive)
7,Cc1cccc(Cl)c1NC(=O)c1ccc2nc(NC(=O)NC3CCN(C)CC3)sc2c1,69.7% (inactive)
8,COc1ccc(C(=O)/C=C/c2cc(-c3cc(OC)c(OC)c(OC)c3)n[nH]2)cc1,20.5% (inactive)
9,CCOC(=O)N1C/C(=C/c2ccc(Cl)cc2)C(=O)/C(=C/c2ccc(Cl)cc2)C1,49.4% (inactive)
10,O=C(Cc1csc2nc(-c3ccc(Cl)cc3)cn12)N/N=C/c1ccccc1O,55.2% (inactive)
11,COc1ccc(-c2nc3sc(-c4ccc(OC)cc4)c(-c4ccc(OC)cc4)n3c2/C=C/c2ccc(C(C)C)cc2)cc1,79.4% (inactive)
12,O=C(Nc1ccc(Cl)c([N+](=O)[O-])c1)Nc1nc2ccccc2s1,49.9% (inactive)
13,COc1ccc(/C=C2/CN(C(=O)c3ccccc3F)C/C(=C\c3ccc(OC)cc3)C2=O)cc1,52% (inactive)
14,Clc1ccc(-c2cn(-c3ccccc3)c(-c3ccccc3)n2)c(Cl)c1,-98.3% (active)
15,CN(CCc1ccccn1)c1ccccc1,101% (inactive)
16,COc1ccc(-c2nc3sccn3c2-c2nc3c([nH]2)C(=O)c2ccccc2C3=O)cc1,73.7% (inactive)
17,COc1cc(Nc2ncnc(Nc3ccc4c(n3)NC(=O)C(C)(C)O4)n2)cc(OC)c1OC,25.5% (inactive)
18,COc1ccc(-c2nc(-c3nc4cc(Cl)c(Cl)cc4[nH]3)c3ccccn23)cc1,57% (inactive)
19,N#Cc1cc(-c2cc3ccccc3o2)oc1N,-24.5% (active)
20,COc1ccc(-c2nc(-c3nc4cc(Cl)c(F)cc4[nH]3)c3ccccn23)cc1,34.6% (inactive)
